# Source: PubChem
# Rows were chosen to be rich in hits. Some 2.8% of all compounds tested hit in one or more screens of this group.
# POLB inh = qHTS Assay for Inhibitors of DNA Polymerase Beta. P06746. Pol beta primer extension/strand displacement, fluorescence kinetic. actives 1.3% (n = 340,000). Potency, µM (titrated, usually from 114 µM), without a hit: top-dose activity change, negative = inhibition, actives largely listed as inhibitors; also: potency is read from the fitted curve at half-maximal effect; % is scaled to controls: 0 for no effect and ±100 for the full control effect
#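 Preincubation: enzyme (10 nM) with compound, 15 min, RT. Reaction: substrate added to 50 nM final. Reads: 0 and 10 min. Analysis: normalized, Hill fit.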
# PI5P4Ka inh = qHTS for Inhibitors of phosphatidylinositol 5-phosphate 4-kinase (PI5P4K); PI5P4Kalpha enzyme, ADP-Glo luminescence, 60 min; stronger effect = lower value; Phosphatidylinositol 5-phosphate 4-kinase type-2 alpha (Homo sapiens), P48426; max response, %; actives 1.2% (n = 330,000); active = max response of -50% or lower; inconclusive = between -30% and -50%; inactive = -30% or higher; also: value at the top dose of about 77 µM; % is scaled to controls: 0 for no effect and ±100 for the full control effect
#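 Controls without substrate or without enzyme flank wells where PI5P4Kalpha converts substrate using 5 microM ATP (final). Incubation lasts 60 minutes at room temperature; ADP formed is read by ADP-Glo luminescence.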
# WRN helicase inh = qHTS for Inhibitors of WRN Helicase. actives 0.46% (n = 360,000). Bifunctional 3'-5' exonuclease/ATP-dependent helicase WRN (Homo sapiens), Q14191. WRN helicase unwinding, fluorescent forked duplex, kinetic. Potency, µM (top dose mostly 114 µM), without a hit: at the highest dose activity change, negative = inhibition, most hits filed as inhibitors. AID 651768, 2012; also: potency is read from the fitted curve at half-maximal effect; % is scaled to controls: 0 for no effect and ±100 for the full control effect; nearly all actives have a fitted effect of over 55% in size
#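 WRN at 20 nM final preincubated with compound 15 min at room temperature; reaction started with 100 nM fluorophore/quencher forked duplex oligonucleotide and 2 mM ATP final. Unwinding followed kinetically by red fluorescence (ex 525, em 598 nm).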
# Pol kappa inh = qHTS for Inhibitors of Polymerase Kappa; AID 588579, 2011; DNA polymerase kappa (Homo sapiens), Q9UBT6; actives 0.53% (n = 400,000); Potency, µM (doses to about 107 µM), for inactives: at the top dose activity, negative = inhibition, most hits filed as inhibitors; purified Pol kappa, fluorescent DNA synthesis assay, 10 min; also: potency is read from the fitted curve at half-maximal effect; % is scaled to controls: 0 for no effect and ±100 for the full control effect
#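 Kinetic fluorescence screen: compound preincubated 15 min RT with 10 nM enzyme; 50 nM substrate (final) initiates; reads at 0/10 min.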
# POLI inh = qHTS for Inhibitors of Polymerase Iota | Pol iota fluorescent replication assay, 10 min | actives 1% (n = 390,000) | DNA polymerase iota (Homo sapiens), Q9UNA4 | Potency, µM (series often up to 115 µM), for inactives: top-dose activity, negative = inhibition, usual class: inhibitors; also: potency is read from the fitted curve at half-maximal effect
#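 Fluorescent replication assay read twice, at 0 min and 10 min after adding 50 nM (final) substrate. Enzyme (10 nM) and compounds were first incubated 15 min at room temperature; enzyme-free buffer wells were negative controls.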
# Pol eta inh = qHTS for Inhibitors of Polymerase Eta; actives 1.2% (n = 390,000); Potency, µM (series often up to 114 µM), for the others: at the highest dose activity change, negative = inhibition, usual class: inhibitors; AID 588591, 2011; recombinant Pol eta, fluorescent DNA replication assay; DNA polymerase eta (Homo sapiens), Q9Y253; also: potency is read from the fitted curve at half-maximal effect; % is scaled to controls: 0 for no effect and ±100 for the full control effect
# Target sequence (Q9Y253 whole entry, looked up): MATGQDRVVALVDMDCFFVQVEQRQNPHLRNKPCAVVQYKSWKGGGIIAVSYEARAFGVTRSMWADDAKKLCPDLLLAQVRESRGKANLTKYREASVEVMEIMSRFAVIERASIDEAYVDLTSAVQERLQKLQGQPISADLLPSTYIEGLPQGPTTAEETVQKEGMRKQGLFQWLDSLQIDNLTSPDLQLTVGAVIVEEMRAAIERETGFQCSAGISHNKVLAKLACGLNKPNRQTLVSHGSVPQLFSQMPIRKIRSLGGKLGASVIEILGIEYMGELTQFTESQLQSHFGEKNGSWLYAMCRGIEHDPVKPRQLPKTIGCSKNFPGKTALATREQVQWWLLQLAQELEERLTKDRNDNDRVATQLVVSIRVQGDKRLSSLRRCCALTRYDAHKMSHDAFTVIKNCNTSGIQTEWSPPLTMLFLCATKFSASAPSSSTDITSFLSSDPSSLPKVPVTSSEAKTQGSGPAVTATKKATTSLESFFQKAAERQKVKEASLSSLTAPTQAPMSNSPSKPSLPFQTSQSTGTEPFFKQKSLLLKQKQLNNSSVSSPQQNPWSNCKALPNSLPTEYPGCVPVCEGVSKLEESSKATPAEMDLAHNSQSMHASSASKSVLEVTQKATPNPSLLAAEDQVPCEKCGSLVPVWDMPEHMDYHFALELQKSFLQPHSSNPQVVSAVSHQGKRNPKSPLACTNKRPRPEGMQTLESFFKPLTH
#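 Pol eta at 10 nM preincubated with compounds 15 min at room temperature; reaction started with fluorescent substrate (50 nM final) and read kinetically at 0 and 10 min.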
# An asterisk follows results filed as active; u = inconclusive; x = no result shown; [ ] = another dose, or the depositor's remark. Unless noted, calls follow the shape of the dose curve; as a rule, active = well fitted curve in the direction sought with a large enough effect; inconclusive = small, poorly fitted or top-dose-only effect, or another doubt; inactive = no such curve, though single readings can be large; an effect the other way counts as inactive or inconclusive.
SMILES,POLB inh,PI5P4Ka inh,WRN helicase inh,Pol kappa inh,POLI inh,Pol eta inh
CC(C)N(Cc1ccccc1)c1ncnc2c1nnn2C,-2%,x,x,-4%[60.1 µM],0%,0%
C/C(=N/NC(=O)c1ccco1)c1cccc(NC(=O)c2ccc(C)s2)c1,3%,-3,-4%[11.6 µM],89µM*,19%,-11%
C=CCc1ccccc1OCc1nc2ccccc2n1CC,11%,x,x,1%,-10%,-23%
Cn1c(N)c(C(=O)CSc2nnc(-c3c[nH]c4ccccc34)n2C2CC2)c(=O)[nH]c1=O,x,-14,u,-38%,40µM*,u
Cc1ccccc1CNC(=O)c1ccc2nc(C(C)C)oc2c1,1%,x,x,-1%[60.1 µM],40%,-16%
O=C(COc1ccc(-n2cnnn2)cc1)Nc1cccc(Cl)c1Cl,50µM*,u,-15%,-32%,u,-6%
COC(=O)c1ccccc1NC(=O)CSc1nc(-c2ccccc2)cc(C(F)(F)F)n1,17%,x,x,-11%,-1%,-13%
CC(=O)c1c(C)oc2c(Br)cc(NS(=O)(=O)c3ccc(Br)cc3)cc12,u,x,x,-3%[60.1 µM],79µM*,-25%
CC(=O)c1ccc(NC(=O)c2ccc3nc(-c4ccco4)c(-c4ccco4)nc3c2)cc1,2.8µM*,-110*,25µM*,7.9µM*,3.2µM*,2.8µM*
COc1ccc(NS(=O)(=O)c2cc(Br)cc3c2N(C(=O)C2CC2)CC3)cc1OC,-10%,x,x,-19%[60.1 µM],7%,-10%
CCOc1ccc(CCNC(=O)CCS(=O)(=O)c2ccc(Br)cc2)cc1OCC,-22%,3,-4%,9%,6%,-5%
O=C1c2c(O)cc(O)cc2O[C@H](c2ccc(O)c(O)c2)[C@@H]1O,3.5µM*,x,x,x,x,x
CCOc1ccc2[nH]c(C(=O)N/N=C/c3cc(OC)c(OC)c(OC)c3)cc2c1,13µM*,4,4%,-30%,-15%,u
COc1cc(Cl)c(NS(=O)(=O)c2ccc(-c3ccc(=O)[nH]n3)o2)c(OC)c1,-2%,-3,1%,-19%,23%,-4%
Cc1c(CNCCCc2ccccc2)c(C(=O)O)c(C)n1Cc1ccc(Cl)cc1,22%,x,x,2%,15%,-11%
O=C(/C=C/c1ccco1)Nc1cccnc1,3%,-5,4%,-26%,38%,-3%
COc1cc([N+](=O)[O-])cc(/C=N/NC(=O)c2ccc(NC(=O)c3ccc(C)cc3)cc2)c1O,-23%,-62*,-3%,-7%,78%,-18%
COc1ccc(S(=O)(=O)/N=C2\C=C(Nc3ccc(O)cc3)C(=O)c3ccccc32)cc1,-23%,-16,0%[11.6 µM],-15%,u,u
O=c1[nH]c(=O)c2[nH]c(=S)n(-c3ccccc3)c2[nH]1,x,-56*,-2%,-3%,28%,-21%
CC1=C(C(=O)Nc2ccccc2C)C(c2cccnc2)n2nc(SCc3ccccc3F)nc2N1 (centres undefined),18%,x,x,2%,-23%,7%
CS(=O)(=O)c1ccc(N)c(SSc2cc(S(C)(=O)=O)ccc2N)c1,x,-81*,-1%,-16%,u,-4%
CCc1ccc(Nc2n[n+](-c3ccccc3)c(-c3ccc(N(CC)CC)cc3)s2)cc1,4%,-59*,-6%,5%,u,-10%
Cc1ccc(-c2nc3cnccn3c2Nc2ccc(C(C)C)cc2)o1,x,x,x,-37%,u,x
Cc1c(CCO)sc[n+]1CC(=O)c1ccccc1,x,x,x,-6%,u,x
[N-]=[N+]=Nc1ccc(C(=O)CSC[C@H](NC(=O)CC[C@H](N)C(=O)O)C(=O)NCC(=O)O)cc1,u,x,x,u,28µM*,u
SMILES,POLB inh,PI5P4Ka inh,WRN helicase inh,Pol kappa inh,POLI inh,Pol eta inh
O=C1Cc2cc(S(=O)(=O)N3CCNCC3)ccc2N1,x,-22,4%[11.6 µM],-1%,32µM*,u
COc1cccc(NC(=O)C2CCCN(c3ncnc4onc(-c5ccc(F)cc5)c34)C2)c1 (centres undefined),10%,x,x,-1%,u,-16%
Cc1nnc(N/N=C/c2ccc([N+](=O)[O-])cc2)n1N,0%,-8,-2%[11.6 µM],-11%,u,-5%
Cc1ccc(/C=c2\sc3nc(-c4cccs4)nn3c2=O)o1,18µM*,x,-4%[11.6 µM],u,u,u
CCc1ccc(C(=O)NC2=NC(c3ccccc3F)CC(=O)N2)cc1 (centres undefined),11%,x,x,8%,2%,-4%
COc1ccc(N(C(=O)c2snc(C(N)=O)c2N)C(C(=O)NC2CCCCC2)c2ccc(F)cc2)c(OC)c1 (centres undefined),79µM*,1,-7%,-3%,u,22µM*
Cc1ccc(C(=O)OCC(=O)Nc2ncc(Cl)cc2Cl)cc1NC(=O)c1ccco1,u,x,-16%,-28%,50µM*,u
CCOC(=O)Cc1csc(NC(=O)c2csc(C)c2)n1,-9%,x,1%,-4%,15%,-5%
Cc1cccc(-n2nc3c(c2NC(=O)c2ccc(Br)o2)CSC3)c1,56µM*,x,-21%,-20%,-2%,-16%
O=C(/C=C/c1ccco1)Nc1cccc2cccnc12,40µM*,-82*,u,28µM*,6.3µM*,28µM*
COc1ccc2[nH]c(C(O)C(O)c3nc4c(OC)c(OC)ccc4[nH]3)nc2c1OC (centres undefined),x,x,x,-20%,111%,x
N[C@H](Cc1cc(I)c(Oc2cc(I)c(O)c(I)c2)c(I)c1)C(=O)O,x,x,x,-17%[12 µM],x,x
CCCCC[C@@H](/C=C/C1C(=O)C=C[C@H]1C/C=C\CCCC(=O)O)OC(C)=O (some centres undefined),x,-6,-4%[11.6 µM],-19%,u,45µM*
CN(C)c1ccc(/C=C/c2sc3ccccc3[n+]2CCCCI)cc1,x,x,x,50µM*,79µM*,x
O=C(O)c1ccccc1-c1c2ccc(=O)cc-2oc2cc(O)ccc12,x,x,x,27µM*,x,x
